From PubChem BioAssay (NCI) come the findings set out here.

Experiment in all cases: NCI-60 one-dose screen, 48 h (100 = growth as untreated, 0 = no growth, -100 = all killed)
Common to all, as to conditions: 10 µM unless noted

The subject of test [1] is DU-145 prostate.
For test [2], the system named is K-562 leukemia.
In test [3] the test system is MALME-3M melanoma.
Test [4] relates to MDA-MB-231 breast.
For test [5], the system named is RXF 393 renal.
Test [6] deals with SF-268 CNS.
Test [7] relates to SF-295 CNS.
For test [8], the system named is SF-539 CNS.
For test [9], the system named is UACC-257 melanoma.
Test [10] relates to M14 melanoma.
Test [11] has as its system HCT-15 colon.
Test [12] concerns HT29 colon.
Test [13] has as its system SNB-75 CNS.
Test [14] has as its system SNB-19 CNS.
Test [15] has as its system U251 CNS.
Test [16] has as its system PC-3 prostate.
Test [17] deals with UACC-62 melanoma.
The subject of test [18] is LOX IMVI melanoma.
Test [19] relates to SK-MEL-28 melanoma.

The panel holds about 83,000 compounds, 20% with a hit somewhere; the sample as a whole holds those more often.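 Results are percent growth after 48 hours of single-concentration exposure. 100 means growth as in untreated cells, lower positive values show inhibition; negative values down to -100 show cell death.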 A number with no mark means an inactive call. The source made the active and inactive calls. The calls were made as follows: active = growth percent below 10; inactive = the rest.

With `Cn1nc(N)c2cc([C@@H]3Nc4ccc5[nH]ncc5c4[C@H]4C5CCC(C5)[C@@H]34)ccc21` (stereo partly drawn), the growth in test [1] was 18.8%; in test [2], 9.76% (active); in test [3] it was 52.7%; in [4], 48.5%; in test [5], -11.1% (active); in test [6], 42.5%. Further, the growth is 9.61% (active) in test [7]; -15.5% (active) in test [8]; 77.4% in test [9]; 3.16% (active) in [10]; 17.9% in test [11]; 11.6% in test [12]. In addition, the growth in test [13] is -17.9% (active); in [14] it was 29.5%; in test [15], 21.1%; in test [16] it was 17.4%; in test [17] it was 32.1%; in [18], 38.8%. Also, in test [19], the growth is 53.2%.

Regarding `CC1=C[C@H]2c3c(c(O)c(O)c4oc(-c5ccccc5)cc(=O)c34)[C@H](c3cc(O)c(O)c4oc(-c5ccccc5)cc(=O)c34)[C@H]2C(C)(C)C1`, the growth in test [1] was 9.89% (active); in [2], 2.82% (active); in [3] it was -12.8% (active); in [4] it was 5.31% (active); in test [5], -26.6% (active); in test [6], 5.26% (active). Further, the growth was -18.2% (active) in test [7]; -10.5% (active) in [8]; 12.8% in test [9]; -28.1% (active) in test [10]; 11.3% in test [11]; 9.18% (active) in test [12]. Also, the growth in test [13] was -8.01% (active); in [14], 11.9%; in [15], 2.66% (active); in test [16] it was 5.35% (active); in test [17], -46.3% (active); in [18], -86.5% (active). The growth in test [19] is 8% (active).

As for `CCCSc1ccc2nc(NC(=O)OC)[nH]c2c1`, the growth in test [1] is 16.1%; in [2], 14.7%; in test [3], 42%; in test [4], 18.8%; in test [5], -4.86% (active); in test [6], 44.8%. The growth in test [7] was -2.45% (active); in test [8] it was 4.44% (active); in test [9], 59.3%; in [10], 0.47% (active); in [11], 18.1%; in test [12], 2.84% (active). Also, the growth in [13] was 22.4%; in test [14], 29.9%; in [15], 14.1%; in test [16], 20.7%; in test [17] it was 27.6%; in test [18], 50.1%. In test [19], the growth is 53.7%.

On to `CCN(CC)CCCCNc1c2ccc(Cl)cc2nc2ccc(OC)cc12`, for which the growth in test [1] was -2.29% (active); in [2] it was -19% (active); in test [3], -65.6% (active); in [4], -52.4% (active); in test [5] it was -61% (active); in test [6] it was -23.1% (active). In addition, the growth in [7] was -58.7% (active); in test [8], -83% (active); in test [9] it was -37.1% (active); in [10], -71.3% (active); in test [11], -21.2% (active); in [12], 3.91% (active). In addition, the growth in test [13] is -95.3% (active); in test [14] it was 1.53% (active); in test [15], -9.07% (active); in test [16] it was -45.9% (active); in test [17], -30.8% (active); in test [18], -57.3% (active). Moreover, the growth in [19] is -82.5% (active).

With `C=C(C)C1CC(O)C2(C)CCCC3C2C1CC(C)C3(C)CC/C(C)=C/C(O)C1CCC(=O)c2c(OC)cc(OC)cc21` (stereo not drawn), the growth was 43.3% in test [1]; 22% in [2]; 52% in test [3]; 48.6% in test [4]; 52.7% in test [5]; 44.5% in test [6]. For the same molecule, the growth was 41.4% in [7]; 50.8% in [8]; 12.6% in test [9]; 72.7% in [10]; 30.7% in [11]; 46.6% in test [12]. The growth in test [13] was 38.3%; in test [14], 56.5%; in [15] it was 35.9%; in test [16] it was 20.9%; in test [17], 36.5%; in test [18], 22.5%. In addition, in test [19], the growth was 49.6%.

Turning to `CC1=CC(=NN=c2cc(C)n([O-])c(C)c2)C=C(C)[N+]1=O`, the growth in test [1] is 107%; in [2], 85%; in test [3], 106%; in [4] it was 97.7%; in test [5] it was 87.8%; in test [6], 106%. Further, the growth in [7] is 112%; in test [8], 105%; in test [9], 77.4%; in test [10], 77.2%; in test [11] it was 94.4%; in test [12] it was 74.6%. For the same molecule, the growth is 64.7% in [13]; 103% in [14]; 91.2% in [15]; 91.9% in test [16]; 80.3% in test [17]; 41.7% in test [18]. Besides, in test [19], the growth is 80.8%.

Consider `C#CC(F)(F)[C@]1(O)CC[C@H]2[C@@H]3CCC4=CC(=O)CCC4=C3[C@@H](c3ccc(C(C)=O)cc3)C[C@@]21C`, for which the growth was 86.4% in [1]; 61.4% in [2]; -63.4% (active) in test [3]; 60.6% in [4]; 85.4% in test [5]; 36.3% in test [6]. The growth in test [7] was 22.5%; in test [8], -81.9% (active); in test [9], 89.8%; in [10] it was 96.6%; in [11], 89.6%; in test [12] it was 1.5% (active). Also, the growth in [13] was 73.7%; in [14], 95.6%; in [15] it was 75.5%; in test [16] it was 37%; in test [17], 80.2%; in [18], 48.9%. In addition, the growth in test [19] was 107%.
